In the library only some 1.8% were active in any assay of this set; here they are far more common.
Fam108B inh: Fam108B inhibition, counter-screen for RBBP9 inhibitors; recombinant Fam108B, FP-Rh probe fluorescence polarization; inhibition, % at 9.51 µM; 300,000 tested, 0.33% active; AID 1947;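 active = inhibition above the screen mean inhibition plus 3 SD, computed separately per campaign, cut at about 18% in these data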;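 note: inhibitors lower polarization as less probe binds the enzyme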
PME-1 inh: blocks human protein phosphatase methylesterase 1; Q9Y570; recombinant PME-1, FP-Rh probe fluorescence polarization; inhibition, % at 5.9 µM; 320,000 tested, 0.53% active; AID 2130;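 active = inhibition above the campaign mean of all compounds plus 3 SD, cut at about 26% in these data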;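 note: competitive labeling of PME-1 active site by serine hydrolase directed probe; 0% = PME-1 with DMSO and 100% = wells lacking PME-1 enzyme; inhibitors block probe labeling so polarization falls and inhibition rises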
Target sequence (Q9Y570 whole entry, looked up): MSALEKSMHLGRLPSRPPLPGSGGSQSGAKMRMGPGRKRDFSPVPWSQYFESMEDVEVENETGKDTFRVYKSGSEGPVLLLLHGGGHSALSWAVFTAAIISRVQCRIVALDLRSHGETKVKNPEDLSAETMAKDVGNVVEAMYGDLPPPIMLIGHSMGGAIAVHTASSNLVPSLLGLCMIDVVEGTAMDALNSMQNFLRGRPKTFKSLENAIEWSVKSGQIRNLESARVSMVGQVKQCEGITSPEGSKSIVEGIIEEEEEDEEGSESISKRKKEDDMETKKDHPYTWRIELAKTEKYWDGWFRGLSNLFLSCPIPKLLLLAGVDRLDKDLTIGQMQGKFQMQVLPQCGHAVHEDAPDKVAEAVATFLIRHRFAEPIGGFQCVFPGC
LYPLA1 inh: counter-screen for PME1 inhibitors: inhibitors of human LYPLA1. recombinant LYPLA1, FP-Rh probe fluorescence polarization. inhibition, % at 5.9 µM. 320,000 tested, 0.16% active. AID 2174;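 active = inhibition above the mean of all tested compounds plus 3 SD, set per campaign, cut at about 14% in these data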;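 note: inhibitors block serine hydrolase probe labeling of LYPLA1 so polarization falls; 0% = enzyme with DMSO and 100% = wells lacking LYPLA1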
Target sequence (O75608 whole entry, looked up): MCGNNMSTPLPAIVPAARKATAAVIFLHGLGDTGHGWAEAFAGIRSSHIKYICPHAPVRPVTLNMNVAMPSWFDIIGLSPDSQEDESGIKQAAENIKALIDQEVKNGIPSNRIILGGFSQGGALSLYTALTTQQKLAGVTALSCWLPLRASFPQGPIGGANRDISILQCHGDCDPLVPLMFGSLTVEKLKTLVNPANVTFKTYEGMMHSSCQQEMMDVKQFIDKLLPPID
PAD4 FP inh: inhibitors of human PAD4. Q9UM07. recombinant PAD4, RCA probe fluorescence polarization. inhibition, % at 6.36 µM. 330,000 tested, 0.41% active;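 active = percent inhibition above a cutoff equal to the mean of all tested compounds plus 3 SD, cut at about 15% in these data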;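 note: 0% = PAD4 with RCA probe and DMSO and 100% = probe without PAD4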
GSTO1 inh: GSTO1 inhibition, counter-screen for RBBP9 inhibitors | AID 1974 | P78417 | 300,000 tested, 1.1% active | inhibition, % at 5.96 µM | recombinant GSTO1, activity-based probe fluorescence polarization;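 active = inhibition above the campaign mean inhibition plus 3 SD, cut at about 35% in these data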;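 note: 0% = GSTO1-1 with DMSO and 100% = wells lacking GSTO1-1 enzyme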
LYPLA2 inh: LYPLA2 (human) inhibition in PME1 counter-screen. recombinant LYPLA2, FP-Rh probe fluorescence polarization. O95372. 320,000 tested, 0.38% active. inhibition, % at 5.9 µM;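 active = inhibition above the screen-wide mean plus 3 SD, limit set per campaign, cut at about 26% in these data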;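 note: 0% = LYPLA2 with DMSO and 100% = wells lacking LYPLA2 enzyme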
GSTO1 inh conf: GSTO1 (human) inhibition, confirmation | shares compounds with GSTO1 inh | recombinant GSTO1, probe fluorescence polarization | inhibition, % at 5.96 µM | 2,400 tested, 54% active;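 active = inhibition above the primary screen's cutoff, its mean inhibition plus 3 SD, cut at about 35% in these data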;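 note: loss of polarization as inhibitors block binding of rhodamine sulfonate ester activity probe; 0% = GSTO1 with DMSO and 100% = wells lacking GSTO1 enzyme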
GSTO1 ABPP inh: GSTO1 (human) inhibition by gel ABPP; shares compounds with GSTO1 inh; recombinant GSTO1, gel ABPP SE-Rh probe fluorescence; inhibition, % at 1 µM; 130 tested, 30% active; AID 463110;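 active = inhibition of the enzyme GSTO1 above about 75%, limit read from the data; inactive = inhibition below that limit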
* = called active by the depositor; x = no result shown.

SMILES	Fam108B inh	PME-1 inh	LYPLA1 inh	PAD4 FP inh	GSTO1 inh	LYPLA2 inh	GSTO1 inh conf	others
COc1ccc2c(c1)CC/C(=C\Nc1ccc3c(c1)OCO3)C2=O	12.0	31.8*	1.5	3.6	68.7*	0.1	62.0*
CC(C(=O)O)N1CCCCC1 (stereo unspecified)	2.8	3.7	0.9	-6.7	10.1	3.9	x
CC(=O)Oc1ccc2occ(/C=N/c3cc(=O)[nH]c(=S)[nH]3)c(=O)c2c1	-0.2	4.5	-2.3	6.2	73.4*	-1.4	12.4
CCOC(=O)c1c(NC(=O)CCl)sc(CN(C)C)c1-c1ccccc1	-0.9	-1.2	0.7	5.7	76.5*	-0.5	90.7*
Clc1c2c(nc3ccccc13)CCC2	1.3	-12.9	-4.2	3.5	71.0*	3.5	5.8
Cn1ccnc1C(O)c1ccccc1 (stereo unspecified)	-1.3	-0.4	1.2	1.1	3.2	4.1	x
CCOC(=O)c1c(C)n(C)c2cc(Br)c(O)c(O)c12	-1.9	3.6	4.2	-10.1	44.8*	1.7	12.9
S=C(NC1CCCC1)NN1CCOCC1	1.4	0.2	0.3	-2.7	-4.8	2.9	x
CC(Sc1nnnn1-c1ccc(O)cc1)C(=O)NNC(=O)c1ccc(F)cc1 (stereo unspecified)	x	4.4	2.0	-2.1	x	5.9	x
COc1ccccc1N(CC1CO1)S(=O)(=O)c1ccc(C)cc1 (stereo unspecified)	2.0	-2.3	1.3	1.5	74.7*	3.3	82.6*	GSTO1 ABPP inh=41.0
COc1ccc(N(CC2CO2)S(=O)(=O)c2ccccc2)cc1 (stereo unspecified)	0.4	-0.3	0.2	4.9	70.0*	-0.7	85.5*	GSTO1 ABPP inh=19.0
COc1ccc(NC2CC(=O)N(c3ccccc3)C2=O)cc1 (stereo unspecified)	8.2	-3.5	-1.7	4.9	-1.2	7.6	x
COC(=O)c1ccc(Cn2nnc3c(=O)[nH]c(C4CCN(S(=O)(=O)c5cc(C)ccc5C)CC4)nc32)cc1	-8.8	3.2	-4.2	-1.1	-0.4	6.2	x
Oc1ccc(-c2cn3c(n2)SCC3)cc1O	0.9	-7.0	-2.6	-0.1	53.4*	1.7	4.6
CCN(CC)C(=O)CSc1nnc(COc2cccc(C)c2)n1C	-6.8	-3.2	-4.3	-1.2	-1.0	-8.4	x
CCN(CC)c1ccc(NS(=O)(=O)c2ccc3c(c2)oc(=O)n3C)c(C)c1	-0.2	-1.2	2.6	-2.2	69.9*	0.6	69.8*
COC(=O)CSC1=C(C#N)C(c2ccsc2)CC(=O)N1 (stereo unspecified)	14.6	1.9	-1.8	4.1	-9.3	5.0	x
CSC1=NCCN1C(=O)Cc1ccc(Cl)cc1	0.6	-1.3	-2.1	3.2	-3.6	0.4	x
CCOc1ccc(OCc2ccc(C(=O)Nc3ccc(Cl)cn3)o2)cc1	-6.6	-13.6	-4.8	2.5	-0.2	-1.0	x
Fc1ccc2cnc(-c3ccccc3F)cc2c1	x	x	x	-4.1	x	x	x
COc1ccccc1N(CC1CO1)S(=O)(=O)c1ccccc1 (stereo unspecified)	-1.8	0.1	1.0	-0.7	85.3*	5.1	78.1*	GSTO1 ABPP inh=13.0
CC(=O)Nc1ccc(NC(=O)CC2Nc3cccc4cccc(c34)NC2=O)cc1 (stereo unspecified)	3.1	7.0	6.4	-2.1	28.1	14.6	x
Cc1cccc(CC(=O)Nc2ccon2)c1	1.9	-3.7	-4.5	-5.2	58.6*	-2.9	6.0
CC(/C=C1\SC(=S)N(NS(=O)(=O)c2ccc(C)cc2)C1=O)=C\c1ccccc1	0.0	-13.5	2.1	-6.7	47.6*	-4.1	36.0*
COCCn1c(SCC(=O)N2CCCCCC2)nnc1-c1ccco1	4.9	-0.5	-1.8	-9.6	39.5*	0.1	7.3
SMILES	Fam108B inh	PME-1 inh	LYPLA1 inh	PAD4 FP inh	GSTO1 inh	LYPLA2 inh	GSTO1 inh conf	others
CCOc1ccc(S(=O)(=O)NN)cc1	0.3	-6.3	0.7	-1.8	-6.3	-1.2	x
N/C(=C\C(=O)c1cc(Cl)ccc1O)C(Cl)(Cl)Cl	-1.4	-2.0	1.2	-2.3	65.2*	4.9	77.1*
CC(C)(C)NC(=O)CN1CCN(C(=O)CCl)CC1	-4.8	0.3	0.1	-2.4	81.7*	-0.4	96.1*	GSTO1 ABPP inh=33.0
Cc1ccc(Nc2c([N+](=O)[O-])ccc3nonc23)cc1C	0.7	-5.0	-1.8	-2.6	4.4	-3.1	x
O=c1cc(-c2ccc(Cl)cc2)oc(=O)[nH]1	3.1	-7.4	-1.7	4.7	-2.0	-1.2	x
CN(Cc1nc(-c2ccc(Cl)cc2)no1)C(=O)CCN1C(=O)[C@H]2CC=CC[C@H]2C1=O	-0.8	1.1	0.8	-0.5	-4.8	1.0	x
CCCCOc1cccc(C(=O)NC(=S)Nc2ccc(Cl)c(C(=O)O)c2)c1	0.6	-3.9	2.1	0.3	-2.7	7.5	x
CC(NC(=O)C1CC1)C(c1cccs1)N1CCOCC1 (stereo unspecified)	-3.2	1.2	1.9	-3.3	85.0*	9.1	7.2
COC/C=C/C1=CC2=CC(=O)C(C)(OC(=O)c3cnc4ccccc4n3)C(=O)C2=CN1c1ccccc1 (stereo unspecified)	1.2	7.9	0.9	-0.9	37.7*	2.9	3.5
Cc1ccc(C)n1-c1ccc(N(C)C)cc1	3.9	-5.1	3.1	0.0	46.0*	-0.9	5.9
CCOCC(=O)Nc1nnc(Cc2ccc(OC)c(OC)c2)s1	-0.6	-8.8	-1.6	0.6	24.4	7.4	x
CC(C)=CCc1c(O)c(CC=C(C)C)c2c(c1O)-c1cc(O)c(O)cc1CC2	2.0	10.9	-3.1	1.9	38.9*	0.3	-6.8
CC1=C(C(=O)OCc2ccccc2)C(c2ccccc2OS(=O)(=O)c2ccccc2[N+](=O)[O-])NC(=O)N1CCCC(=O)O (stereo unspecified)	2.5	4.3	-4.9	0.8	58.3*	-2.3	63.4*
O=C(Nc1ccc(/C=C/c2nc3ccccc3o2)cc1)c1ccc(F)cc1	-7.7	-2.1	-4.6	1.3	1.6	-9.0	x
Cc1nc(-c2ccc(Cl)cc2)sc1C1(C)CC(c2ccc(C#N)cc2)=NO1 (stereo unspecified)	-1.2	-6.5	-10.1	0.2	2.5	-4.0	x

Assay outcomes (PubChem)
